This passage reports Potency and viability change, negative = cytotoxic results from PubChem BioAssay (Tox21).

Records with an inconclusive call do not appear. Entries that show only a call come without a potency. Values without a mark were called inactive. The source made the active and inactive calls. Calls follow the shape of the dose curve; as a rule, active = well fitted curve in the direction sought with a large enough effect in the repeat runs; inconclusive = weak or mixed curves; inactive = no such curve, though single readings can be large; an effect the other way counts as inactive or inconclusive.
Potency is read from the fitted curve at half-maximal effect.

The nature of one test: qHTS assay to identify small molecule antagonists of the estrogen related receptor signaling pathway with the pleiotropic PPARgamma coactivator (PGC) cell viability counter screen (AID 1224822;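 also: viability read after 17.5 h compound exposure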). The settings on record: ERR/PGC reporter cell line viability counter screen; series mostly up to 46.1 µM. An outline of the steps: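 Viable cell signal (CellTiter-Fluor, 30 min, 37 C/5% CO2) was measured in PGC/ERR cells after a 17.5 h compound incubation.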
On the technique in general: Quantitative high-throughput screening tests each substance at several concentrations.
Turning to `O=[N+]([O-])c1ccc2c(c1)S(=O)(=O)C=C2`, the Potency is 11.4 µM (active).
In the case of `COC(=O)C1=C(C)NC(C)=C(C(=O)OC)C1c1cccc(NC(=O)NCCCN2CCC(c3cccc(OC)c3)CC2)c1`, the Potency was 20.3 µM (active).
`O=[N+]([O-])c1ccc(CNc2nc(NCc3cccc(C(F)(F)F)c3)nc3nc[nH]c23)cc1`: the Potency result is “inactive”.
Same read-out and setting: to `O=c1ccc2c(OCCCCc3ccccc3)c3ccoc3cc2o1` belongs “inactive”; to `O=C1Nc2ccc(I)cc2/C1=C/c1cc(Br)c(O)c(Br)c1`, “inactive”.
The same measure, in the same setting: to `Nc1ccn([C@H]2O[C@H](CO)[C@@H](O)C2(F)F)c(=O)n1` belongs “inactive”.
The same measure, in the same setting: to `CCCCN(CC)c1nc(C)nc2c1c(C)cn2-c1c(C)cc(C)cc1C` belongs 16.8 µM (active); to `COc1cc2nc(N3CCCN(C)CC3)nc(NC3CCN(Cc4ccccc4)CC3)c2cc1OC`, 10.6 µM (active); to `CN1CCN(CCCN2c3ccccc3Sc3ccc(Cl)cc32)CC1`, 27.6 µM (active).
`Oc1cc2c(cc1O)CN(C(=S)NCCc1ccc(Cl)cc1)CCC2`: the Potency result is “inactive”.
On to `c1ccc2c(c1)CCC[C@H]2Nc1nc2ccccc2[nH]1`, for which the Potency result is “inactive”.
Still for that read-out and setting: to `CN1C2CCC1CC(OC(=O)c1c[nH]c3ccccc13)C2` (centres undefined) belongs “inactive”; to `N.N.O=C(O)C1(C(=O)O)CCC1.[Pt+2]`, “inactive”; to `CCOC(=O)N1CCN(/[N+]([O-])=N/Oc2ccc([N+](=O)[O-])cc2[N+](=O)[O-])CC1`, 13.9 µM (active).
Regarding `CN(C)S(=O)(=O)c1ccc2c(c1)/C(=C/c1cc3c([nH]1)CCCC3)C(=O)N2`, the Potency result was “inactive”.
Turning to `C[C@H](Cc1ccc(O)c(O)c1)[C@@H](C)Cc1ccc(O)c(O)c1`, the Potency result was “inactive”.
Take `N#C/C(=C\c1ccc(-c2cc(Cl)ccc2Cl)o1)C(=O)Nc1cccc2ncccc12`: the Potency is 14.4 µM (active).
For `C=CCN1CCc2c(cc(O)c(O)c2Cl)C(c2ccccc2)C1` (centres undefined), the Potency result is “inactive”.
The same measure, in the same setting: to `CCCCCCCCCCC(C)(C)C(=O)Nc1c(OC)cc(OC)cc1OC` belongs “inactive”; to `C=CCN1CCc2c(cc(O)c(O)c2Br)[C@@H](c2ccccc2)C1`, “inactive”.

A further test can be described thus: qHTS assay to identify small molecule agonists of the estrogen related receptor signaling pathway with the pleiotropic PPARgamma coactivator (PGC) (AID 1224823). The settings on record: ERR/PGC reporter cell line, luciferase agonist mode; series mostly up to 46.1 µM. An outline of the steps:
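In this quantitative high-throughput screen, an 18 h, 37 C treatment of PGC/ERR cells with compounds in DMSO preceded a One-Glo luminescence read taken after 30 min at room temperature.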
For the molecule `Clc1ccc2c(c1)N=C(N1CCNCC1)c1ccccc1N2`, the Potency entry was “inactive”.
Same read-out and setting: the value for `COC(=O)C1=C(C)NC(C)=C(C(=O)OC)C1c1cccc(NC(=O)NCCCN2CCC(c3cccc(OC)c3)CC2)c1` was “inactive”; that for `O=[N+]([O-])c1ccc(CNc2nc(NCc3cccc(C(F)(F)F)c3)nc3nc[nH]c23)cc1` was “inactive”.
Still for that read-out and setting: the value for `O=c1ccc2c(OCCCCc3ccccc3)c3ccoc3cc2o1` was “inactive”.
On the same count and under the same terms, the value for `O=C1Nc2ccc(I)cc2/C1=C/c1cc(Br)c(O)c(Br)c1` was “inactive”.
With `CCCCN(CC)c1nc(C)nc2c1c(C)cn2-c1c(C)cc(C)cc1C`, the Potency result is “inactive”.
Same read-out and setting: the value for `O=C1NC(=O)c2c1c(-c1ccccc1)cc1[nH]c3ccc(O)cc3c21` was “inactive”; that for `CCN(CC)CC#CCOC(=O)C(O)(c1ccccc1)C1CCCCC1` (centres undefined) was “inactive”; that for `NS(=O)(=O)C#Cc1ccccc1` was “inactive”.
In the case of `CN1CCCC1CCOC(C)(c1ccccc1)c1ccc(Cl)cc1` (centres undefined), the Potency entry was “inactive”.
Still for that read-out and setting: to `COc1cc2nc(N3CCCN(C)CC3)nc(NC3CCN(Cc4ccccc4)CC3)c2cc1OC` belongs “inactive”.
As to `COc1ccccc1N1CCN(CCCCNC(=O)c2ccc3ccccc3c2)CC1`, the Potency entry was “inactive”.
Still for that read-out and setting: to `NC(=NCc1ccccc1)NC(=O)c1nc(Cl)c(N)nc1N` belongs “inactive”; to `Oc1cc2c(cc1O)CN(C(=S)NCCc1ccc(Cl)cc1)CCC2`, “inactive”.
`Oc1ccc(/C=C/c2ccc(/C=C/c3ccc(O)cc3)c(Br)c2)cc1`: the Potency entry is “inactive”.
For `COC(=O)C1=C(C)NC(C)=C([N+](=O)[O-])C1c1ccccc1C(F)(F)F` (centres undefined), the Potency result is “inactive”.
The same measure, in the same setting: the value for `Nc1c(S(=O)(=O)O)cc(Nc2ccc(Nc3nc(Cl)nc(Nc4ccc(S(=O)(=O)O)cc4)n3)c(S(=O)(=O)O)c2)c2c1C(=O)c1ccccc1C2=O` was “inactive”.
On the same count and under the same terms, to `c1ccc2c(c1)CCC[C@H]2Nc1nc2ccccc2[nH]1` belongs “inactive”.
On the same count and under the same terms, to `CC(C)N(CCC(=O)c1ccc2ccccc2c1)Cc1ccccc1` belongs “inactive”; to `CCOC(=O)N1CCN(/[N+]([O-])=N/Oc2ccc([N+](=O)[O-])cc2[N+](=O)[O-])CC1`, “inactive”.
Consider `COc1cccc2c1[C@@H]1CN(CCCCn3c(=O)[nH]c4c(sc5ncc(-c6ccccc6)nc54)c3=O)C[C@@H]1CO2`, for which the Potency result is “inactive”.
Still for that read-out and setting: the value for `Cc1cccc(C2CN(C)CCc3c2cc(O)c(O)c3Cl)c1` (centres undefined) was “inactive”.
Still for that read-out and setting: to `CN(C)S(=O)(=O)c1ccc2c(c1)/C(=C/c1cc3c([nH]1)CCCC3)C(=O)N2` belongs 23.7 µM (active).
Regarding `C[C@H](Cc1ccc(O)c(O)c1)[C@@H](C)Cc1ccc(O)c(O)c1`, the Potency entry was “inactive”.
`C=CCN1CCc2c(cc(O)c(O)c2Cl)C(c2ccccc2)C1` (centres undefined): the Potency entry was “inactive”.
Same read-out and setting: to `COc1ccc(/C=C/c2nc(NCCCN(C)C)c3ccccc3n2)cc1` belongs “inactive”; to `Nc1nc(N)c(N=O)c(OCC2CCCCC2)n1`, “inactive”; to `C=CCN1CCc2c(cc(O)c(O)c2Br)[C@@H](c2ccccc2)C1`, “inactive”.

Another test is described as follows: qHTS assay to identify small molecule antagonists of the estrogen related receptor (ERR) signaling pathway from Tox21 library - cell viability counter screen (AID 1224834). Also: nearly all actives have a fitted effect of over 30% in size. The settings on record: ERR reporter cells viability, CellTiter-Fluor, 17.5 h; series mostly up to 92.4 µM. An outline of the steps:
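In this quantitative HTS format, ERR cells receive compounds in DMSO and are incubated for 17.5 h at 37 C. Live-cell protease activity is then detected with CellTiter-Fluor.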
As for `CN1CCN(CCCN2c3ccccc3Sc3ccc(C(F)(F)F)cc32)CC1`, the Potency is 29.8 µM (active).
Same read-out and setting: to `Cc1cc(Br)ccc1NC(=O)CCl` belongs 19.3 µM (active).
For `CN1CCN(CCCN2c3ccccc3Sc3ccc(Cl)cc32)CC1`, the Potency was 29.8 µM (active).
Still for that read-out and setting: the value for `O=C1CCC/C=C\CCCCCCCCCC1` was “inactive”.
The same measure, in the same setting: the value for `c1ccc(-c2ccccc2-c2ccccc2)cc1` was “inactive”.
On to `O=C(O)C[C@H](O)C[C@H](O)/C=C/c1c(C2CC2)nc2ccccc2c1-c1ccc(F)cc1`, for which the viability change, negative = cytotoxic was 0.576% [at 19 µM].
